These results are taken from PubChem BioAssay (EPA / NIEHS).

Assay [1] is described as follows: APR_HepG2_CellLoss_72hr: Apredica 72-hour HepG2 Assay for Cell Loss (AID 2282915). As to conditions: high-content imaging. In a few lines:
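Cell number comes from Hoechst 33342-labelled nuclei, imaged at 20x after 3.7% formaldehyde fixation. Dosing was 0.39–200 uM, ten concentrations in duplicate, 0.5% DMSO final, for 72 h. Bidirectional fit relative to DMSO baseline.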

Assay [2] can be described thus: APR_HepG2_P-H2AX_72hr: Apredica 72-hour HepG2 Assay for H2AX Phosphorylation (AID 2282916).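 Note: phospho-histone H2A.x immunostain intensity per cell marking DNA damage.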 As to conditions: imaging, actives raise or lower the signal. In a few lines:
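Phospho-histone H2A.x immunofluorescence, multiplexed with Hoechst and c-Jun, quantified by high-content imaging. Compounds applied to HepG2 for 72 h across ten concentrations (0.39–200 uM, 0.5% DMSO), in duplicate; DMSO baseline.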

Assay [3] can be described thus: APR_HepG2_MitoticArrest_72hr: Apredica 72-hour HepG2 Assay for Mitotic Arrest (AID 2282918). As to conditions: high-content imaging, actives raise or lower the signal. In a few lines:
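Mitotic arrest in HepG2 is scored from phospho-histone H3 staining after 72 hr dosing across 0.39–200 uM, with DMSO at 0.5% v/v. Nuclei are identified by Hoechst 33342 and fluorescence intensity is quantified per cell.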

The nature of assay [4]: APR_HepG2_MicrotubuleCSK_72hr: Apredica 72-hour HepG2 Assay for Microtubule CSK Stabilty (AID 2282919). As to conditions: HepG2 microtubule cytoskeleton, high-content imaging, actives raise or lower the signal. In a few lines: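 High-content imaging of alpha-tubulin staining in fixed HepG2 cells after 72 hr treatment with ten concentrations from 0.39 to 200 uM (0.5% DMSO). Fitting was bidirectional against DMSO; taxol served as positive control.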

The nature of assay [5]: APR_HepG2_P-H2AX_24hr: Apredica 24-hour HepG2 Assay for H2AX Phosphorylation (AID 2282920). Particulars: high-content imaging, actives raise or lower the signal. In a few lines:
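Signal comes from a FITC-labeled secondary detecting phospho-histone H2A.x in fixed HepG2 cells, quantified by automated imaging at 20x. Dosing ran 24 hr across 0.39–200 uM with 0.5% v/v DMSO.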

A short description of assay [6]: APR_HepG2_StressKinase_72hr: Apredica 72-hour HepG2 Assay for Stress Kinase (AID 2282921). Particulars: HepG2 stress kinase (phospho-c-Jun) imaging, actives raise or lower the signal. In a few lines: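 Stress kinase signal is phospho-c-Jun immunofluorescence (1:500 primary, Cy3 secondary) in fixed, permeabilized human HepG2 cells imaged at 20x. Exposure lasted 72 hr over ten concentrations from 0.39 to 200 uM, 0.5% DMSO, in duplicate. Bidirectional fit versus DMSO.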

Assay [7] in a line: APR_HepG2_StressKinase_24hr: Apredica 24-hour HepG2 Assay for Stress Kinase (AID 2282922). Particulars: HepG2 stress kinase (phospho-c-Jun) imaging, actives raise or lower the signal. The essentials: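 High-content imaging of phospho-c-Jun immunofluorescence in fixed, permeabilized HepG2 cells after 24 h dosing. Ten concentrations, 0.39 to 200 uM, run in duplicate at 0.5% v/v DMSO; gain or loss of signal versus DMSO.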

The nature of assay [8]: APR_HepG2_p53Act_72hr: Apredica 72-hour HepG2 Assay for p53 Activation (AID 2282923).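 Note: average cellular p53 protein immunofluorescence intensity in HepG2 cells.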 As to conditions: high-content imaging, actives raise or lower the signal. In a few lines: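 After 72 h with compound (ten points, 0.39 to 200 uM, final DMSO 0.5% v/v), fixed HepG2 cells were labelled with sheep anti-p53 and Hoechst 33342 and imaged; gain or loss versus DMSO scored.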
A short description of assay [9]: APR_HepG2_MitoMass_72hr: Apredica 72-hour HepG2 Assay for Mitochondrial Mass (AID 2282924).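 Note: MitoTracker Red CMXRos stain intensity per cell imaged as mitochondrial mass.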 Particulars: high-content imaging, actives raise or lower the signal. The essentials: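 Readout is imaged MitoTracker Red (250 nM, 30 min, pre-fixation) signal, fitted bidirectionally against DMSO baseline. Human HepG2 liver cells received compound 0.39–200 uM in duplicate for 72 hr, final DMSO 0.5%.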

A short description of assay [10]: APR_HepG2_NuclearSize_72hr: Apredica 72-hour HepG2 Assay for Nuclear Size (AID 2282925). Particulars: high-content imaging, actives raise or lower the signal. In a few lines: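 Nuclear size was read by high-content imaging of Hoechst 33342 stain after formaldehyde fixation. Compounds ran 72 h on HepG2 at 0.39 to 200 uM, with final DMSO 0.5% v/v. Curves fitted both directions relative to DMSO control.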

Assay [11] in a line: ATG_CRE_CIS: Attagene CIS-FACTORIAL HepG2 Assay for human cAMP Responsive Element (CRE) binding protein 3 (AID 2282926). Particulars: HepG2 CRE cis-reporter, Attagene multiplexed mRNA; actives raise or lower the signal. The essentials:
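Cells carrying cis-regulated reporter constructs respond through their own endogenous factors. After 24 h treatment, RNA is reverse-transcribed, amplified, labelled and sized by capillary electrophoresis; up- and down-regulation are both scored against vehicle.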

In assay [12] the target is CCAAT/enhancer-binding protein beta (Homo sapiens) (UniProt P17676). Kind of assay: ATG_C_EBP_CIS: Attagene CIS-FACTORIAL HepG2 Assay for human CCAAT/Enhancer Binding Protein (C/EBP) beta (AID 2282927). Particulars: HepG2 Attagene cis-factorial transcription factor reporter; actives raise or lower the signal. In a few lines:
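Changes in reporter mRNA, rather than exogenous chimeric receptor activity, reflect native C/EBP signalling in transfected HepG2 cells dosed for 24 h; transcripts are detected by RT-PCR and capillary electrophoresis.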

Assay [13] can be described thus: ATG_DR4_LXR_CIS: Attagene CIS-FACTORIAL HepG2 Assay for human Liver X Receptor (LXR), DR4 submotif (AID 2282929). As to conditions: HepG2 Attagene DR4 cis-reporter, mRNA transcription; actives raise or lower the signal. In a few lines: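 Cells were transfected with multiple reporter transcription units, exposed to chemicals for 24 hours, then lysed for RNA. Reporter mRNA induction was measured by RT-PCR with capillary electrophoresis detection and fitted in both directions relative to DMSO.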

The nature of assay [14]: ATG_AP_1_CIS: Attagene CIS-FACTORIAL HepG2 Assay for human Activator Protein 1 (AP-1) (AID 2282931). Particulars: HepG2 Attagene cis-factorial AP-1 reporter mRNA; actives raise or lower the signal. In a few lines:
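Endogenous transcription-factor activity in human HepG2 liver cells is read through a cis-promoter reporter transcript, sampled 24 h after dosing. Detection uses RT-PCR with capillary electrophoresis; values come from bidirectional fitting relative to DMSO.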

Assay [15] in a line: ATG_AP_2_CIS: Attagene CIS-FACTORIAL HepG2 Assay for human Activator Protein 2 (AP-2) (AID 2282932). Particulars: HepG2 AP-2 cis-reporter, Attagene transcription factor profiling; actives raise or lower the signal. In a few lines:
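Endogenous transcription factor activity is reported through transfected multiplex reporter constructs in HepG2, after 24 h of compound exposure. Transcripts were quantified by RT-PCR and capillary electrophoresis of fluorescent fragments. Bidirectional fit against DMSO.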

Assay [16] is described as follows: ATG_BRE_CIS: Attagene CIS-FACTORIAL HepG2 Assay for human Bone Morphogenetic Protein (BMP) Response Element (BRE) (AID 2282933). As to conditions: HepG2 BMP response element reporter, Attagene transcription factor profiling; actives raise or lower the signal. In a few lines: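 After a 24 h chemical treatment, transiently transfected HepG2 cells were lysed for RNA; reporter transcripts were quantified by fluorescent RT-PCR and capillary electrophoresis, normalised to DMSO.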

Assay [17] concerns the target Retinoic acid receptor alpha (Homo sapiens) (UniProt P10276). Briefly: ATG_DR5_RAR_CIS: Attagene CIS-FACTORIAL HepG2 Assay for human Retinoic Acid Receptor Alpha (RARE), DR5 submotif (AID 2282934). As to conditions: HepG2 Attagene cis-factorial RARE DR5 reporter, mRNA; actives raise or lower the signal. The essentials:
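HepG2, transient cis-reporter transfection, 24 h exposure. mRNA readout: RT-PCR, FAM label, HpaI cut, capillary electrophoresis. DMSO baseline, gain/loss fitting.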

Assay [18] in a line: ATG_CMV_CIS: Attagene CIS-FACTORIAL HepG2 Assay for human CMV (Internal Marker) (AID 2282928).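 Note: endpoint acts as a background internal control marker rather than a target.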 Particulars: HepG2 CMV promoter reporter, transcription factor profiling; actives raise or lower the signal. The essentials: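 Fluorescence intensity of RT-PCR-derived reporter fragments, resolved by capillary electrophoresis, gives the signal. HepG2 liver cells bearing transfected cis-element reporters were treated 24 h; activity in either direction was fit relative to DMSO-treated controls.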

Assay [19] addresses Aryl hydrocarbon receptor (Homo sapiens) (UniProt P35869). Kind of assay: ATG_Ahr_CIS: Attagene CIS-FACTORIAL HepG2 Assay for human Aryl Hydrocarbon Receptor (Ahr) (AID 2282930). As to conditions: HepG2 AhR cis-factorial reporter transcription; actives raise or lower the signal. The essentials: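 HepG2, transient MRTU (cis) transfection, 24 h exposure. RNA → cDNA → PCR → 6-FAM primer extension → HpaI 2 h 37 C → CE. Fit: bidirectional, DMSO baseline.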

Active and inactive are the calls of the source. Rule for the calls: active = hit-call score of the fitted dose curve at least 0.9, where 1 is the maximum; inactive = score below 0.9.

Aryl hydrocarbon receptor (Homo sapiens), sequence (P35869 whole entry, looked up): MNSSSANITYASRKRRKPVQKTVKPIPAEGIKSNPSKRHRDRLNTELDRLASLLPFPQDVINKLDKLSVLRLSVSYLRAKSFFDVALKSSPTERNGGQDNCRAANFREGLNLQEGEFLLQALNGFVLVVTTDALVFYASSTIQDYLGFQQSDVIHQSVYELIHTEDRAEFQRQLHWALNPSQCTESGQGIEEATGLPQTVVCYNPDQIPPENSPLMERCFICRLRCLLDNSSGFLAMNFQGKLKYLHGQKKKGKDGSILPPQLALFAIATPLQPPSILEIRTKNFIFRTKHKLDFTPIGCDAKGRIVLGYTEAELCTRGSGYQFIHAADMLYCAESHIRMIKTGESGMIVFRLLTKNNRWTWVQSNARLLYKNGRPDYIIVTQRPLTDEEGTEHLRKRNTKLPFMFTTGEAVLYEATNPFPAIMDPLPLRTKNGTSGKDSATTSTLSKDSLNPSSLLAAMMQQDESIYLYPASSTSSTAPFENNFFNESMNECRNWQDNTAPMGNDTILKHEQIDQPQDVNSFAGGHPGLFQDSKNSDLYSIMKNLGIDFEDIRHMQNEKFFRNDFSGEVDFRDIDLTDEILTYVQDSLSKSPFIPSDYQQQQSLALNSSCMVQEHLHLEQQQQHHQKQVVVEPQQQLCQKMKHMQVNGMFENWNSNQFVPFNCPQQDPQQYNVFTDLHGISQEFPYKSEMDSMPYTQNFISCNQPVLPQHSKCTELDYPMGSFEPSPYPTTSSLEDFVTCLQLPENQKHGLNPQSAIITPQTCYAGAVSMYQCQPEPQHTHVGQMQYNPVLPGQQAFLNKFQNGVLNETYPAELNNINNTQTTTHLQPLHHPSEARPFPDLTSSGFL
Retinoic acid receptor alpha (Homo sapiens), sequence (P10276 whole entry, looked up): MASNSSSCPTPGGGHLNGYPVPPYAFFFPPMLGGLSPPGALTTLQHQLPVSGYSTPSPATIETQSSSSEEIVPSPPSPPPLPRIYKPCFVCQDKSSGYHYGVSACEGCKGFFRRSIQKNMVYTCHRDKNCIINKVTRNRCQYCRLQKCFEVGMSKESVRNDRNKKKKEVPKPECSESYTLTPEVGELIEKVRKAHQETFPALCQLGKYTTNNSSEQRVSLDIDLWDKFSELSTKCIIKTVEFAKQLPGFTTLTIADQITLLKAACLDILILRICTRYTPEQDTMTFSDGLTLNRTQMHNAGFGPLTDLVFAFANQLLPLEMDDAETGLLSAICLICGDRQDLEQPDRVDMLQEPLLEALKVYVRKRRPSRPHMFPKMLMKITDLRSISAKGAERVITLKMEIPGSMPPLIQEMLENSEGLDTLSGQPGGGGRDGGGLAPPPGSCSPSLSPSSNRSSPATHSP
CCAAT/enhancer-binding protein beta (Homo sapiens), sequence (P17676 whole entry, looked up): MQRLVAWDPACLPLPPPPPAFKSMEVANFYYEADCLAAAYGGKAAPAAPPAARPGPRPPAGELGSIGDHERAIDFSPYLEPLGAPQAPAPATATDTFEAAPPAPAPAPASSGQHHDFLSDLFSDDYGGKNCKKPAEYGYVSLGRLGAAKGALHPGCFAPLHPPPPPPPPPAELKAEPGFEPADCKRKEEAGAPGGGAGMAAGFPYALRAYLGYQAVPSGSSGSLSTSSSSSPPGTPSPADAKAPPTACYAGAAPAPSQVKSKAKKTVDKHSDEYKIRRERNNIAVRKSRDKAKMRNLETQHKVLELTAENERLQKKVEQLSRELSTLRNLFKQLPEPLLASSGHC

As to `CCCCCCCCN(C)C`, the result in [1], in assay [2], in assay [3], in assay [4], in [5] and in assay [6] was inactive. Besides, the compound was classed as inactive in assay [7], in assay [8], in assay [9], in assay [10], in assay [11] and in assay [12]. For the same compound, the compound was classed as inactive in [13], in assay [14], in assay [15], in assay [16] and in [17].
On to `CCCCCOC(C)=O`, for which the call in [1], in assay [2], in [3], in assay [4], in [5] and in assay [6] was inactive. Moreover, the outcome in assay [7], in [9], in [10], in [11], in [12] and in [18] was inactive. The outcome in assay [13], in assay [19], in assay [14], in assay [15], in assay [16] and in assay [17] was inactive.
Turning to `CCCCCCCCCCCCCCCCOS(=O)(=O)O`, the compound was called inactive in assay [1], in [2], in [3], in [4], in assay [5] and in assay [6]. The outcome in assay [7], in [8], in [9], in assay [10], in assay [11] and in assay [12] was inactive. In addition, the compound was classed as inactive in assay [19], in [15] and in [16]. Besides, the AC50 in assay [13] is 24500 nM (active); in assay [14], 28500 nM (active).
On to `CCn1nc(C)c2c1C(=O)NCC(c1ccc(O)cc1)=N2`, for which the outcome in [1], in assay [2], in assay [3], in [4], in assay [5] and in assay [6] was inactive. Further, the compound was classed as inactive in assay [7], in [8], in assay [9], in assay [10], in [11] and in assay [12]. The compound was classed as inactive in [13], in [19], in assay [14] and in assay [15].
Regarding `CC[C@H](C)C(=O)O[C@H]1C[C@H](O)C=C2C=C[C@H](C)[C@H](CC[C@@H](O)C[C@@H](O)CC(=O)O)[C@H]21`, the outcome in assay [1], in [2], in assay [3], in assay [4], in [5] and in assay [6] was inactive. The compound was classed as inactive in assay [7], in [9], in assay [10], in assay [11], in assay [12] and in assay [18]. The compound was classed as inactive in assay [13], in assay [14], in assay [15] and in assay [17]. For the same compound, in assay [19], the AC50 was 68400 nM (active).
`Cc1ncc([C@@H](CCCCCCc2ccc3c(n2)NCCC3)CC(=O)O)cn1`: the AC50 is 944 nM (active) in [1]; 39.1 nM (active) in assay [2]; 97.1 nM (active) in assay [3]; 534 nM (active) in assay [4]; 45.9 nM (active) in assay [5]; 39.8 nM (active) in assay [10]. Besides, the AC50 in assay [14] is 17.2 nM (active). For the same compound, the outcome in [6], in assay [7], in assay [9], in assay [11], in [12] and in assay [18] was inactive. Besides, the outcome in [13], in assay [19], in [15] and in [16] was inactive.
With `NNC(=O)c1ccncc1`, the result in [1], in [2], in assay [5], in assay [6], in assay [7] and in assay [8] was inactive. In addition, the result in [10], in [11], in [12], in assay [13], in assay [19] and in [14] was inactive. Besides, in [15], the result was inactive.
With `OC[C@H]1O[C@@H]2O[C@H]3[C@H](O)[C@@H](O)[C@@H](O[C@H]4[C@H](O)[C@@H](O)[C@@H](O[C@H]5[C@H](O)[C@@H](O)[C@@H](O[C@H]6[C@H](O)[C@@H](O)[C@@H](O[C@H]7[C@H](O)[C@@H](O)[C@@H](O[C@H]1[C@H](O)[C@H]2O)O[C@@H]7CO)O[C@@H]6CO)O[C@@H]5CO)O[C@@H]4CO)O[C@@H]3CO`, the outcome in assay [1], in assay [2], in [3], in assay [4], in assay [5] and in assay [6] was inactive. The result in assay [7], in [9], in assay [10], in [11], in assay [12] and in [13] was inactive. The compound was called inactive in [14], in assay [15] and in assay [17]. Besides, in assay [19], the AC50 was 33500 nM (active).
